Compound activity: PubChem, National Center for Advancing Translational Sciences (NCATS)
CtBP-E1A blk = CtBP/E1A binding inhibition. activity change, % (no concentration beside the values). AlphaScreen GST-E1A/His-CtBP binding, 1536-well; active compounds read low. 340,000 tested, 0.49% active; in the data active = activity change below about -65%; inconclusive = mostly about -30% to -63%
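Steps: dispense buffer (Tris pH 8.0, NaCl 300 mM, TCEP 1 mM, BSA, Tween 20); add 5X protein mix (GST-E1A, His-CtBP, 125 nM each); pin 23 nL compound; 2 h at 37 °C, dark; add 5X beads (50 ug/mL); 1 h; read.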
Six1-Eya2 blk = inhibitors of human Six1/Eya2 interaction; 360,000 tested, 0.56% active; AlphaScreen GST-Six1/His-Eya2 binding, biochemical; active compounds read low; activity change, % (concentration not given with the values); in the data active = activity change below about -65%; inconclusive = mostly about -30% to -63%
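Homogeneous AlphaScreen proximity assay pairing GST-Six1 with His-tagged Eya2 (added as 5X mix: 250 nM and 500 nM) in 50 mM Tris pH 8.0, 300 mM NaCl, 1 mM TCEP. Glutathione donor and nickel acceptor beads; 1 h, 37 °C, dark.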
JMJD2A Tudor = inhibitors of human JMJD2A Tudor domain; O75164; AlphaScreen JMJD2A-Tudor / H3K4me3 peptide binding; Potency, µM (highest dose often 114 µM), usual class: inhibitors; 390,000 tested, 4.4% active; note: nearly all actives have a fitted effect of over 50% in size
HP1b chromo inh = inhibitors of HP1-beta chromodomain binding to methylated histone tails; P83916; AlphaScreen HP1-beta / biotin-H3K9me3 peptide binding; Potency, µM (series often up to 114 µM), usual class: inhibitors; 390,000 tested, 0.56% active; note: nearly all actives have a fitted effect of over 70% in size
Target sequence (P83916 whole entry, looked up): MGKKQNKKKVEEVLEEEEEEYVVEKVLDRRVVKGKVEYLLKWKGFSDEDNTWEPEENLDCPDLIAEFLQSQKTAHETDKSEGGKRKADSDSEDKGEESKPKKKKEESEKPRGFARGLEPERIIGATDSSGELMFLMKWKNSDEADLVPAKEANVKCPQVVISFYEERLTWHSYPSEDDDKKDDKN
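Compound inhibition of the preformed complex between 50 nM HP1-beta and 50 nM biotinylated H3K9me3 peptide was read by AlphaScreen. Buffer was PBS pH 7.4 with 0.01% Tween-20. Incubations ran 30 min at room temperature, with 10 ug/mL donor/acceptor beads.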
BAZ2B block = BAZ2B (human) inhibition | Q9UIF8 | AlphaScreen BAZ2B-H3K14Ac peptide displacement | Potency, µM (titrated, usually from 114 µM), usual class: inhibitors | 360,000 tested, 4.4% active | AID 504333; note: nearly all actives have a fitted effect of over 60% in size
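BAZ2B (50 nM) with biotin-H3(5-23)K14Ac peptide (50 nM) in PBS pH 7.4, 0.01% Tween-20, preformed 30 min, then compound 30 min at room temperature; top concentration 110uM. AlphaScreen streptavidin donor/nickel chelate acceptor beads (10 ug/mL final), 20 min dark, signal read.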
G9a block = blocks human histone lysine methyltransferase G9a | G9a H3K9 monomethylation, AlphaScreen, 2 h | Potency, µM (titrated, usually from 102 µM), usual class: inhibitors | 350,000 tested, 8.8% active | AID 504332; note: nearly all actives have a fitted effect of over 75% in size
Target sequence (Q96KQ7 913-1193 limits assumed): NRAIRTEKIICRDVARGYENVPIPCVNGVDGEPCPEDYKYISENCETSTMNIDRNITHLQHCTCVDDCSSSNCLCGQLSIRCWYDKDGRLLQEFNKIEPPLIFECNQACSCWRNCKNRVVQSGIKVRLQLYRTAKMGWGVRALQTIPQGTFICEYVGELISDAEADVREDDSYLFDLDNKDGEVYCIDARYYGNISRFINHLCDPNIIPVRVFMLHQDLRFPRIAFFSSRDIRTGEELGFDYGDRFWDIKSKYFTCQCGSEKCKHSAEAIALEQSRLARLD
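Methyltransferase reactions run at room temperature for 2 h (20 nM enzyme, 500 nM biotin-H3K9 peptide, 20 uM SAM) after a 15 min compound preincubation; product detected by AlphaScreen beads and anti-H3K9me1 antibody.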
Each line names hits and unclear results; the compound was inactive in the other large screens. The list is not random: actives were taken first. Their share in the collection is about 10%. Unless noted, calls come from the whole dose curve; as a rule, active = well fitted inhibition curve with a large enough effect; inconclusive = small, poorly fitted or top-dose-only effect; inactive = no such curve, though single readings can be large or run the other way.

Cc1ccc(C)c(NC(=O)CN(C)C(=O)c2cccc(-n3cccc3)c2)c1	JMJD2A Tudor 16µM, HP1b chromo inh 45µM, BAZ2B block 25µM, G9a block 40µM
CCN(C(=O)CN1C(=O)c2ccccc2Sc2ccc(C(=O)OC)cc21)c1cccc(C)c1	none (no result: CtBP-E1A blk, Six1-Eya2 blk)
CC(=O)c1cccc(S(=O)(=O)NCCCN2CCOCC2)c1	G9a block 1.4µM
O=C(Nc1ccc2[nH]ccc2c1)c1ccccc1	G9a block inconclusive
CCc1nn(CC(=O)NC(C)CC)c(=O)c2cc3occc3n12 (stereo not drawn)	none (no result: CtBP-E1A blk, Six1-Eya2 blk)
O=C(/C=C\Nc1cccc(F)c1)c1cccs1	none
N#C/C(=N/Nc1ccc(OC(F)(F)F)cc1)C(N)=S	JMJD2A Tudor inconclusive, BAZ2B block 35µM (no result: CtBP-E1A blk, G9a block)
Cc1cccc(C(C)C)c1NC(=O)C1CN(S(=O)(=O)c2ccccc2)CCN1S(=O)(=O)c1ccccc1 (stereo not drawn)	G9a block 70.8µM
CN(C)c1ccc(N=Nc2ccccc2C(=O)OCC(=O)Nc2ccccc2C(F)(F)F)cc1	Six1-Eya2 blk -71, JMJD2A Tudor 7.1µM, HP1b chromo inh inconclusive, BAZ2B block 10µM, G9a block 10µM
CC(C)Nc1nc(NC(C)C)nc(Nn2cnnc2)n1	none
CC1CN(C(=O)COC(=O)c2ccc(C#N)cc2)CC(C)O1 (stereo not drawn)	G9a block 50µM
CNC(=O)c1ccc(Nc2nnc(-c3ccc(C)c(S(=O)(=O)NC(C)(C)C)c3)c3ccccc23)cc1	none (no result: CtBP-E1A blk, Six1-Eya2 blk)
CN(C(=O)COC(=O)c1ccc(Cl)c(N)c1)c1ccccc1	none
COc1ccc(C2C3=C(CC(C)(C)CC3=O)N(CC(=O)O)C3=C2C(=O)CC(C)(C)C3)cc1OC	G9a block 71µM
CCCCc1ccc(NC(=O)CSc2nc3ccccc3nc2N2CCOCC2)cc1	none (no result: CtBP-E1A blk, Six1-Eya2 blk)
COc1cc2cc(C(c3nnnn3C3CCCC3)N3CCCCCC3)c(=O)[nH]c2cc1OC (stereo not drawn)	G9a block 13µM
Oc1ccccc1C1Nc2cccc3cccc(c23)N1	HP1b chromo inh inconclusive, BAZ2B block 35.5µM
O=C(O)Cc1ccc(C(=O)c2ccccc2)s1	G9a block 18µM
COc1ccc(OCC(=O)Nc2ccc3c(c2)n(C)c(=O)n3C)cc1	BAZ2B block inconclusive (no result: CtBP-E1A blk)
CCOC(=O)c1c(CSC(=N)N)n(-c2ccc(Br)cc2)c2cc(Br)c(OC(C)=O)cc12	BAZ2B block inconclusive, G9a block 70.8µM
Cc1ccccc1OCCCC(=O)Nc1ccc2c(c1)OCO2	G9a block 20µM
CCN(CC)CCCNC(=O)C1CCN(S(=O)(=O)CC)CC1	none (no result: CtBP-E1A blk, Six1-Eya2 blk)
O=c1[nH]c2cc3c(cc2cc1C(c1nnnn1CC1CCCO1)N1CCCCCC1)OCCO3 (stereo not drawn)	BAZ2B block inconclusive, G9a block 11µM
O=[N+]([O-])c1ccc(S(=O)(=O)Nc2ccc(S(=O)(=O)N3CCCC3)cc2)cc1	G9a block 35.5µM
CCOc1cc(CNc2ccc(N3CCCCC3)cc2)cc(Br)c1OCC(=O)NC(C)(C)C	CtBP-E1A blk inconclusive, Six1-Eya2 blk inconclusive, JMJD2A Tudor 10µM, HP1b chromo inh inconclusive, BAZ2B block 11µM, G9a block 10µM
CN1CCN(C(=O)CCN2C(=O)/C(=C\c3ccc(Cl)cc3)SC2=S)CC1	none
Cc1ccc(S(=O)(=O)N2CCCCC2c2cccnc2)c(C)c1C (stereo not drawn)	none (no result: CtBP-E1A blk)
CCOC(=O)c1[nH]c2ccccc2c1NC(=S)Nc1cccc(C)c1	JMJD2A Tudor inconclusive, BAZ2B block inconclusive, G9a block 39.8µM
CCSc1nnc2c(n1)OC(c1cc(OC)c(OC)c(OC)c1)Nc1ccccc1-2 (stereo not drawn)	none (no result: CtBP-E1A blk, Six1-Eya2 blk)
N#C/C(=C/c1ccc(OCc2ccc(C(=O)O)cc2)cc1)C(=O)Nc1ccccc1	JMJD2A Tudor 25µM, BAZ2B block 79µM, G9a block 50µM (no result: CtBP-E1A blk)
Oc1c(C(c2ccc(F)cc2)N2CCc3ccccc3C2)sc2ncnn12 (stereo not drawn)	JMJD2A Tudor inconclusive, G9a block 7.94µM
O=C(COc1cccc(Br)c1)N/N=C1\CCSC1	JMJD2A Tudor 71µM
O=C(CC1C(=O)NCCN1Cc1ccccc1C(F)(F)F)NC1CCCCCC1 (stereo not drawn)	G9a block 44.7µM
O=C(CSc1ccc(-c2ccco2)nn1)NCCc1ccccc1	G9a block 35µM
CCCCNC(=O)c1ccc2c(c1)ncn2-c1cc(OC)ccc1OC	G9a block inconclusive (no result: CtBP-E1A blk, Six1-Eya2 blk)
CCOc1ccc(S(=O)(=O)N2Cc3ccccc3CC2C(=O)O)cc1 (stereo not drawn)	BAZ2B block inconclusive, G9a block 50µM
COc1ccc(-c2nc3ccccc3s2)cc1NC(=O)c1cc2ccccc2o1	none (no result: CtBP-E1A blk, Six1-Eya2 blk)
CCOC(=O)Cn1c(=O)cnc2ccccc21	none
Cc1ccccc1Nc1c(-c2ccc(N3CCOCC3)cc2)nc2ncccn12	BAZ2B block inconclusive
CCCCC[C@H](O)/C=C/[C@@H]1[C@@H](C/C=C\CCCC(=O)O)[C@H](O)C[C@H]1O	none (no result: CtBP-E1A blk, Six1-Eya2 blk, JMJD2A Tudor, HP1b chromo inh, BAZ2B block)
Cc1cccc(N2C(=O)CC(N(O)c3ccccc3)C2=O)c1 (stereo not drawn)	G9a block inconclusive
CCn1c(-c2csc3c2CCC(C)C3)n[nH]c1=S (stereo not drawn)	JMJD2A Tudor 35µM, G9a block 6.3µM
CCc1cccc(NC(=O)CN2c3ccccc3S(=O)(=O)c3ccccc32)c1	BAZ2B block inconclusive (no result: CtBP-E1A blk, Six1-Eya2 blk)
CCOc1ccc(N(CC)S(=O)(=O)N2CCCC(C(=O)Nc3ccc(OC)c(OC)c3)C2)cc1 (stereo not drawn)	HP1b chromo inh inconclusive, BAZ2B block inconclusive (no result: CtBP-E1A blk, Six1-Eya2 blk)
COc1ccc(C(=O)NN2C(=O)C3C4C=CC(O4)C3C2=O)cc1 (stereo not drawn)	G9a block 4.5µM
CC1CCCN(c2ccc(C(=O)Nc3nnc(C4CC4)s3)cc2[N+](=O)[O-])C1 (stereo not drawn)	JMJD2A Tudor inconclusive
COc1ccc2c(c1)c(/C=N/Nc1nc3ccccc3[nH]1)c(C)n2C	CtBP-E1A blk inconclusive, Six1-Eya2 blk inconclusive, JMJD2A Tudor inconclusive, BAZ2B block 28.2µM (no result: G9a block)
COc1ccc(Cn2c(=O)c3oc4ccccc4c3n(Cc3cccc(C(F)(F)F)c3)c2=O)cc1	none (no result: CtBP-E1A blk, Six1-Eya2 blk)
CCOC(=O)CN1C(=O)S/C(=C/c2ccc(OCc3ccc(C(=O)O)cc3)cc2)C1=O	JMJD2A Tudor inconclusive, BAZ2B block 50.1µM
Cc1ccc(/C=C2/NC(=O)N(c3ccccc3)C2=O)o1	BAZ2B block 56.2µM
